{
  "source": "PubChem BioAssay AID2315",
  "about": "(National Center for Advancing Translational Sciences (NCATS), 2010)",
  "note": "Values joined by “and” are separate entries in the source; they are usually repeats but may differ in a detail not shown here. Equal values may be shown once. The whole screen tested about 290,000 compounds, of which about 27,000 (9.3%) were called active. The entries come from a sample that favours actives as a whole. Unmarked numbers belong to inactive results. No stated cut-off is given here; in the data, active means inhibition mostly above about 28% (no sharp cut-off); inactive means mostly below about 43%.",
  "data": [
    {"experiment": "A qHTS for Small Molecule Inhibitors of Shiga Toxin; further: 0% is about no effect", "details": "Vero cells, Shiga toxin protein synthesis inhibition reporter; at 38.7 µM, stronger effect = higher value", "values": [
      {"smiles": "O=C(Cc1c(F)cccc1Cl)N1CCN(C(=O)c2ccco2)CC1", "inhibition": "-5.75%"},
      {"smiles": "Cc1ccc(C(C)C)c(OCCSc2nc3ccccc3n2CC(=O)O)c1", "inhibition": "-6.58%"},
      {"smiles": "CCCCN(C)CCNC(=O)C1CCCN(S(=O)(=O)c2cccc3nsnc23)C1", "note": "(stereo not drawn)", "inhibition": "-5.4%"},
      {"smiles": "Cc1ccc(-n2ncc3c2CC(C)(C)CC3NC(=O)Cc2c(C)noc2C)cc1", "note": "(stereo not drawn)", "inhibition": "-6.91%"},
      {"smiles": "Cc1cccc(C2c3[nH]c4ccccc4c3CCN2C(=O)c2cc(-c3cccn3C)n[nH]2)n1", "note": "(stereo not drawn)", "inhibition": "-3.12%"},
      {"smiles": "Cc1ccc(S/C(=N\\S(=O)(=O)c2ccc(Cl)cc2)c2ccccc2)cc1", "inhibition": "11.1%"},
      {"smiles": "O=C(NCc1ccco1)/C(=C/c1ccco1)NC(=O)c1ccccc1", "inhibition": "-2.21%"},
      {"smiles": "COC(=O)C1(C)CC1(c1ccccc1)c1ccccc1", "note": "(stereo not drawn)", "inhibition": "-7.31%"},
      {"smiles": "Cc1n[nH]c(=O)n1-c1ccc(Oc2ccccc2)cc1", "inhibition": "32% (active)"},
      {"smiles": "CC(=O)Oc1ccc(C)cc1N1C(=O)c2ccc(C(=O)O)cc2C1=O", "inhibition": "21.4%"},
      {"smiles": "CC(=O)N[C@@H](C)C(=O)N1CCC(n2nccc2NC(=O)CCCc2ccccc2)CC1", "inhibition": "57.5% (active)"},
      {"smiles": "O=C(COc1ccc([N+](=O)[O-])cc1)Nc1cccc(C(=O)Nc2ccccc2C(=O)O)c1", "inhibition": "-17.8%"},
      {"smiles": "O=C(CN1C(=O)COc2ccccc21)NCCN1CCc2ccccc2C1", "inhibition": "29.8%"},
      {"smiles": "COc1cc(NC(=O)c2ccccc2)c(OC)cc1NC(=O)Cc1ccccc1", "inhibition": "-6.61%"},
      {"smiles": "COC(=O)c1c(C)[nH]c(C(=O)/C=C/c2ccc(Cl)cc2)c1C", "inhibition": "54.7% (active)"},
      {"smiles": "Cn1c(CCN2CCCC2)nc2cc(NS(=O)(=O)c3ccccc3)ccc21", "inhibition": "0.447%"},
      {"smiles": "CN(NS(=O)(=O)c1cccs1)c1ncc(C(F)(F)F)cc1Cl", "inhibition": "-2.15%"},
      {"smiles": "Cc1cc(S(=O)(=O)N2CCOCC2)ccc1OCC(=O)Nc1cccc(C(F)(F)F)c1", "inhibition": "-13.1%"},
      {"smiles": "Cc1nc2cc(C(F)(F)F)ccc2n1CCNc1nc(-c2cc(Cl)c(N)c(Cl)c2)cs1", "inhibition": "-1.88%"},
      {"smiles": "Cc1cccc(NC(=O)CCN2CC(C)CC(C)C2)c1", "note": "(stereo not drawn)", "inhibition": "-6.03%"},
      {"smiles": "CN1C2C=C(N(C(=O)c3ccc(Cl)cc3)c3ccccc3)CC1CC2", "note": "(stereo not drawn)", "inhibition": "-14.6%"},
      {"smiles": "COc1ccc(C(=O)NC(C)Cn2nc(C)cc2C)cc1OC1CCN(C(C)=O)CC1", "note": "(stereo not drawn)", "inhibition": "-5.64%"},
      {"smiles": "Cc1ccc(S(=O)(=O)N2CCN=C2SCc2c(F)cccc2Cl)cc1", "inhibition": "-2.63%"},
      {"smiles": "COc1cccc(C(=O)OCc2cc(=O)oc3c(C)c(C)ccc23)c1OC", "inhibition": "4.14%"},
      {"smiles": "COc1ccc2c(c1)C(c1cccs1)=NNC(c1cccnc1)=N2", "inhibition": "39.6%"},
      {"smiles": "Cc1cc(C(F)F)nn1CC(=O)NC1CCCCCC1", "inhibition": "-2.84%"},
      {"smiles": "CC1CCCC(NC(=O)c2cccc(N3CCCC3=O)c2)C1C", "note": "(stereo not drawn)", "inhibition": "87.5% (active)"},
      {"smiles": "Cc1cc2c(=O)n(CC(=O)NCC(=O)Nc3ccc(C(C)C)cc3)cnc2s1", "inhibition": "-9.56%"},
      {"smiles": "c1csc(-c2cn3c(n2)SCC3)c1", "inhibition": "16.5%"},
      {"smiles": "Cn1c(CCCOc2ccc(Cl)cc2Cl)n[nH]c1=S", "inhibition": "57.3% (active)"},
      {"smiles": "CC1(C)C2CC=C(/C=N/NC(=O)c3ccc(Cl)cc3)C1C2", "note": "(stereo not drawn)", "inhibition": "30.5%"},
      {"smiles": "CC(C)(C)c1ccc(OC2=CS(=O)(=O)c3ccccc32)cc1", "inhibition": "135% (active)"},
      {"smiles": "COc1ccccc1C(=O)NC(=S)NC12CC3CC(CC(C3)C1)C2", "inhibition": "-21.8%"},
      {"smiles": "COc1ccc(C(=O)CSc2nnnn2C)c(OC)c1", "inhibition": "32.4%"},
      {"smiles": "CCn1c(SCC(=O)NC2=NCCS2)nnc1C(C)NC(=O)c1ccccc1F", "note": "(stereo not drawn)", "inhibition": "-15.6%"},
      {"smiles": "OCCC(O)CO", "note": "(stereo not drawn)", "inhibition": "-8.78% and 20.3% and 19.5%"},
      {"smiles": "C=CCNc1ncnc2ccc(Br)cc12", "inhibition": "-28.8%"},
      {"smiles": "O=C(Nc1ccc(Br)cn1)c1ccc([N+](=O)[O-])o1", "inhibition": "50.9% (active)"},
      {"smiles": "O=C(N/N=C/c1cccnc1)c1cc2ccccc2cc1O", "inhibition": "87.2% (active)"},
      {"smiles": "COC(=O)CSc1nnc(-c2cccnc2)o1", "inhibition": "8.44%"},
      {"smiles": "O=C(Nn1cnc2ccccc2c1=O)c1ccccc1", "inhibition": "58.6%"},
      {"smiles": "CC(=O)Nc1ccc(/C=C/C(=O)c2ccccc2)cc1", "inhibition": "58.1% (active)"},
      {"smiles": "CSc1cccc(NC(=O)CSc2ccccc2)c1", "inhibition": "3.54% (active)"},
      {"smiles": "Cc1nn(CC(=O)Nc2ccc3c(c2)nc(CN2CCCCC2)n3C)c(=O)c2ccccc12", "inhibition": "-8.7%"},
      {"smiles": "O=C1CCc2cc(S(=O)(=O)N3CCC(C(=O)NCc4ccccc4Cl)CC3)ccc2N1", "inhibition": "-4.83%"},
      {"smiles": "C/C=C/C(=O)OCc1csc(CC(=O)Nc2ccccc2C)n1", "inhibition": "-12.5%"},
      {"smiles": "Cc1cc2c(cc1S(=O)(=O)CCC(=O)NCc1ccccc1)OCC(=O)N2", "inhibition": "9.17%"},
      {"smiles": "O=C(CC1CCCCC1)NCc1ccco1", "inhibition": "-2.21%"},
      {"smiles": "COc1ccc(NC(=O)[C@H](NC(=O)[C@@H]2Cc3ccccc3CN2)c2ccccc2)cc1", "inhibition": "-2.7%"},
      {"smiles": "CCOc1ccccc1CNS(=O)(=O)c1cc(-c2cc(C)no2)ccc1C", "inhibition": "-5.31%"},
      {"smiles": "COc1ccc(CCNS(=O)(=O)c2cn(C)nc2C)cc1", "inhibition": "16.1%"},
      {"smiles": "CCc1ccc(NC(=O)Cn2nnc(C(=O)NCc3ccc4c(c3)OCO4)c2N)cc1", "inhibition": "0.685%"},
      {"smiles": "COc1cc(C2C3=C(CCCC3=O)OC3=C2C(=O)CCC3)ccc1OCC(=O)Nc1ccccc1", "inhibition": "37.9%"},
      {"smiles": "O=C(C[n+]1cc(Br)cc2ccccc21)c1ccc(F)cc1", "inhibition": "-6.12%"},
      {"smiles": "O=C(Nc1ccc(Cl)cc1)Nc1ccc(C(=O)N2CCOCC2)cc1", "inhibition": "32.1%"},
      {"smiles": "O=C(NCCCN1CCOCC1)C1CCCN(S(=O)(=O)N2CCCCC2)C1", "note": "(stereo not drawn)", "inhibition": "-9.17%"},
      {"smiles": "CCCCn1c(-c2cccc(C)c2)nc2cc3[nH]c(=O)c(C(C)C)nc3cc21", "inhibition": "9.49%"},
      {"smiles": "CC1CCCN(S(=O)(=O)c2ccc(-c3ccc(=O)[nH]n3)o2)C1", "note": "(stereo not drawn)", "inhibition": "-5.12%"},
      {"smiles": "COc1ccc(/C=N/S(=O)(=O)c2ccccc2)cc1OC", "inhibition": "-10.1%"},
      {"smiles": "Cc1ccc2occ(/C=N/NC(=O)c3ccccc3C)c(=O)c2c1", "inhibition": "9.81%"},
      {"smiles": "COc1cccc(-c2nc3ccc(N4CCN(C)CC4)cc3[nH]2)c1", "inhibition": "-25.4%"},
      {"smiles": "Cc1ccc(NS(=O)(=O)c2ccc3c(c2)oc(=O)n3C)c(C)c1", "inhibition": "0.571%"},
      {"smiles": "CCn1nc(C)c(/C=N/NC(=O)Cc2ccc(Cl)cc2)c1C", "inhibition": "81.2% (active)"}
    ]}
  ]
}
